Inconclusive results are not listed. Activity calls are given as the source filed them. Unless noted, calls come from the whole dose curve; as a rule, active = well fitted curve in the direction sought with a large enough effect in the repeat runs; inconclusive = weak or mixed curves; inactive = no such curve, though single readings can be large; an effect the other way counts as inactive or inconclusive.
Assays:
[1] = qHTS assay for small molecule agonists of the p53 signaling pathway (AID 651631; calls by dose curve; note: nearly all actives have a fitted effect of over 15% in size)
Summary of the method: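 Quantitative high-throughput format: 4,000 p53RE-bla HCT-116 cells/well, 5 h pre-incubation, 16 h compound exposure at 37 °C, 2 h room-temperature substrate step, fluorescence intensity measured.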

[2] = qHTS assay for small molecules that induce genotoxicity in human embryonic kidney cells expressing luciferase-tagged ATAD5 (AID 651632); note: nearly all actives have a fitted effect of over 15% in size
Summary of the method: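 ATAD5-luc HEK293T, 2,000 cells/well; cpd or DMSO pin-transferred; 16 hr, 37C/5% CO2; Amplite 30 min RT; luminescence.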

[3] = qHTS assay for small molecule agonists of the p53 signaling pathway - cell viability (AID 651633; calls by dose curve;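 note: p53RE-bla HCT reporter cells with a stable beta-lactamase p53 reporter; series mostly up to about 83 µM; nearly all actives have a fitted effect of over 30% in size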)
Summary of the method: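 p53RE-bla cells, seeded at 4,000 per well and rested 5 h at 37 C/5% CO2, received compounds in DMSO for 16 h at 37 C. CellTiter-Glo was then added, and luminescence was read after 30 min at room temperature to gauge cytotoxicity.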

[4] = qHTS assay for small molecules that induce genotoxicity in human embryonic kidney cells expressing luciferase-tagged ATAD5 - cell viability (AID 651634; calls by dose curve; note: nearly all actives have a fitted effect of over 25% in size)
Summary of the method: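 Fluorescence from CellTiter-Fluor, reporting protease activity within live cells, served as the viability read-out. HEK293T cells carrying luciferase-tagged ATAD5 had been treated with compound for 15.5 hr at 37C.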

[5] = qHTS assay for small molecule disruptors of the mitochondrial membrane potential - cell viability (AID 720634; calls by dose curve;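 note: human HepG2 liver cancer cells; series mostly up to about 83 µM; nearly all actives have a fitted effect of over 20% in size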)
Summary of the method: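 Cells: HepG2, 2,000/well, attached overnight. Compound 1 hr, 37 C/5% CO2. +m-MPI dye, +CellTiter-Glo 30 min RT. Readout: luminescence (ATP).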

[6] = qHTS assay for small molecule disruptors of the mitochondrial membrane potential (AID 720635)
Summary of the method: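 HepG2 cells (2,000/well) attached overnight at 37C, then took compound for 1 hr at 37C, 5% CO2. Mito-MPS dye was added for 30 min; fluorescence was read at 490/535 nm (monomers) and 540/590 nm (aggregates).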

[7] = qHTS assay to test for compound auto fluorescence at 590 nm (red) in HepG2 cells (AID 720674)
Summary of the method: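 Intrinsic compound fluorescence in the red window (Ex/Em 540/590 nm) is measured in attached HepG2 cells exposed for 1 hr, DMSO vehicle as baseline, benchmarked to Rose Bengal sodium.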

[8] = qHTS assay to test for compound auto fluorescence at 535 nm (green) in HepG2 cells (AID 720675)
[9] = qHTS assay to test for compound auto fluorescence at 460 nm (blue) in HEK293 cells (AID 720678)
Summary of the method: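 Cells were seeded and left to adhere for 4-5 hr at 37C. Compounds were then pin-transferred. After an overnight incubation at 37C under 5% CO2, intrinsic fluorescence at 405/460 nm was measured and referenced to triamterene.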

[10] = qHTS assay to test for compound auto fluorescence at 590 nm (red) in HEK293 cells (AID 720679)
Summary of the method: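 Each well held 2,000 HEK293 cells in medium containing 10% dialyzed FBS. Following 4-5 hr attachment at 37C, 23 nL test compound or DMSO was added; plates sat overnight, and red fluorescence (540/590nm) was recorded.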

[11] = qHTS assay to test for compound auto fluorescence at 535 nm (green) in HEK293 cells (AID 720680)
[12] = qHTS assay to test for compound auto fluorescence at 460 nm (blue) in HEK293 cell free culture (AID 720681)
Summary of the method: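 Test compounds were pinned into cell-free culture medium (DMEM with 10% FBS) and fluorescence was read directly at Ex/Em 405/460 nm. Signals were expressed as fluorescence equivalents of triamterene, with DMSO vehicle as control.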

[13] = qHTS assay to test for compound auto fluorescence at 535 nm (green) in HEK293 cell free culture (AID 720682)
Summary of the method: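 Measurement is a direct plate read of green fluorescence (485 nm in, 535 nm out) after compound addition to serum-supplemented DMEM lacking cells, with fluorescein used to express intensities.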

[14] = qHTS assay to test for compound auto fluorescence at 590 nm (red) in HEK293 cell free culture (AID 720683)
Summary of the method: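 Tox21 10K library compounds were pinned into cell-free DMEM with 10% FBS and fluorescence was read at excitation 540 nm. Activity is expressed as Rose Bengal sodium equivalency.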

[15] = qHTS assay to test for compound auto fluorescence at 590 nm (red) in HepG2 cell free culture (AID 720684)
Summary of the method: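 Red fluorescence (540 nm excitation, 590 nm emission) was measured after compound transfer into cell-free MEM supplemented with 10% FBS. Values are equivalencies against Rose Bengal sodium.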

[16] = qHTS assay to test for compound auto fluorescence at 460 nm (blue) in HepG2 cell free culture (AID 720685)
Summary of the method: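 Compound (23 nL) or DMSO pinned into cell-free MEM with 10% FBS; blue fluorescence read at 405/460 nm excitation/emission, expressed as auto-fluorescence equivalency to triamterene.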

[17] = qHTS assay to test for compound auto fluorescence at 535 nm (green) in HepG2 cell free culture (AID 720686)
[18] = qHTS assay to test for compound auto fluorescence at 460 nm (blue) in HepG2 cells (AID 720687)
Summary of the method: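 Cells (2,000/well in MEM with 10% FBS) attached overnight at 37 C, then were exposed to compound or DMSO for 1 hr at 37 C, 5% CO2. Fluorescence read at Ex/Em 405/460 nm, expressed as triamterene-equivalent signal.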

[19] = biological target: Glucocorticoid receptor (Homo sapiens) (UniProt P04150); assay: qHTS assay to identify small molecule agonists of the glucocorticoid receptor (GR) signaling pathway (AID 720691; active = well fitted activation curve with a large enough effect in the signal ratio in the repeat runs, not every such curve was filed as active; the % refers to the signal ratio)
Sequence of Glucocorticoid receptor (Homo sapiens) (P04150 whole entry, looked up): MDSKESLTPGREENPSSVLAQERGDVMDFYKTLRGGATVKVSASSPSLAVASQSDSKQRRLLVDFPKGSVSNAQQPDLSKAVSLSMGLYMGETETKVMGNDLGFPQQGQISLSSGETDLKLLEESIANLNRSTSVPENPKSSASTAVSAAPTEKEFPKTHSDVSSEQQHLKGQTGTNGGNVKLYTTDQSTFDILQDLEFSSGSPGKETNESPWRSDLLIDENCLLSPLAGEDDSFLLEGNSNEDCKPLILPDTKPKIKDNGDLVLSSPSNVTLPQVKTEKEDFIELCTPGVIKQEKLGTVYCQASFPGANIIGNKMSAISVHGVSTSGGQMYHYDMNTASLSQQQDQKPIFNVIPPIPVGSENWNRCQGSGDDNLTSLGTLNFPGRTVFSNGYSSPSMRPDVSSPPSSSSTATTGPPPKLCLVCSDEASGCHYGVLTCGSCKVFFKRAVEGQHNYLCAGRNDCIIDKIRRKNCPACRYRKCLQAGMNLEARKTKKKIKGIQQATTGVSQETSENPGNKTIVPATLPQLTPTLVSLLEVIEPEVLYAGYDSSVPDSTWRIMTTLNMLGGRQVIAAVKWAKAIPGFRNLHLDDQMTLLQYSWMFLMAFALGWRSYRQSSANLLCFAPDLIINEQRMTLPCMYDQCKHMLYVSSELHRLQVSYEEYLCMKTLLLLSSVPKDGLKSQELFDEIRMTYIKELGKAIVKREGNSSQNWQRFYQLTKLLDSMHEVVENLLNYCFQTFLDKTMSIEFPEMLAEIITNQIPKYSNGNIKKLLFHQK
Summary of the method: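 Fluorescence intensity from LiveBLAzer B/G FRET substrate (2 h, room temperature) reports beta-lactamase expression driven by the glucocorticoid response element in GR-bla HeLa cells after 18 h compound exposure at 37 C.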

[20] = biological target: Glucocorticoid receptor (Homo sapiens) (UniProt P04150); assay: qHTS assay to identify small molecule antagonists of the glucocorticoid receptor (GR) signaling pathway (AID 720692; active = well fitted inhibition curve with a large enough effect in the signal ratio in the repeat runs, not every such curve was filed as active; the % refers to the signal ratio)
Summary of the method: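 HeLa GR-bla cells; cmpd + dex 5 nM final, 18 h 37 C; LiveBLAzer B/G FRET substrate 2 h RT; fluorescence intensity read. Antagonist mode, qHTS.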
% is set by controls: 0 for no effect and ±100 for the full control effect.

CC1(C)CON(Cc2ccccc2Cl)C1=O
inactive: Potency [1] | Potency [2] | Potency [3] | Potency [4] | Potency [5] | Potency [6] | outcome [7] | outcome [8] | outcome [9] | outcome [10] | outcome [11] | outcome [12] | outcome [13] | outcome [14] | outcome [15] | outcome [16] | outcome [17] | outcome [18]

COP(N)(=S)Oc1ccccc1C(=O)OC(C)C (stereo not given)
inactive: Potency [1] | Potency [2] | Potency [3] | Potency [4] | Potency [5] | outcome [7] | outcome [8] | outcome [9] | outcome [10] | outcome [11] | outcome [12] | outcome [13] | outcome [14] | outcome [15] | outcome [16] | outcome [18] | outcome [19] | Potency [20]

Cc1cnc[nH]1
inactive: Potency [1] | Potency [2] | Potency [3] | Potency [4] | Potency [5] | outcome [7] | outcome [8] | outcome [9] | outcome [10] | outcome [11] | outcome [12] | outcome [13] | outcome [14] | outcome [15] | outcome [16] | outcome [17] | outcome [18] | outcome [19] | Potency [20]

O=C(CCCN1CCC(n2c(=O)[nH]c3ccccc32)CC1)c1ccc(F)cc1
inactive: Potency [1] | Potency [2] | Potency [3] | Potency [4] | Potency [5] | Potency [6] | fluorescence, relative to Rose Bengal [7] -0.608% [at 18.6 µM] | fluorescence, % of fluorescein control [8] 0.0365% [at 18.6 µM] | fluorescence, % of triamterene [9] 0.114% [at 18.6 µM] | fluorescence, % of fluorescent control [10] 0.426% [at 18.6 µM] | fluorescence, % of fluorescein [11] 0.0703% [at 18.6 µM] | fluorescence, % of fluorescent control [12] 0.0625% [at 18.6 µM] | fluorescence, % of fluorescent control [14] -0.0219% [at 18.6 µM] | fluorescence, % of Rose Bengal [15] 0.463% [at 18.6 µM] | fluorescence, % of fluorescent control [18] 0.0395% [at 18.6 µM] | outcome [19]

CCCSC(=O)N(CCC)CCC
inactive: Potency [1] | Potency [2] | Potency [3] | Potency [4] | Potency [5] | Potency [6] | outcome [7] | outcome [8] | outcome [9] | outcome [10] | outcome [12] | outcome [13] | outcome [14] | outcome [15] | outcome [16] | outcome [17] | outcome [18] | outcome [19]

N#CCNCC#N
inactive: Potency [1] | Potency [2] | Potency [3] | Potency [4] | Potency [5] | Potency [6] | outcome [7] | outcome [8] | outcome [9] | outcome [10] | outcome [12] | outcome [13] | outcome [14] | outcome [15] | outcome [17] | outcome [18]

O=CNC(N1CCN(C(NC=O)C(Cl)(Cl)Cl)CC1)C(Cl)(Cl)Cl (stereo not given)
inactive: Potency [1] | Potency [2] | Potency [3] | Potency [4] | Potency [5] | outcome [7] | outcome [8] | outcome [10] | outcome [11] | outcome [12] | outcome [13] | outcome [14] | outcome [15] | outcome [16] | outcome [17] | outcome [18] | outcome [19] | Potency [20]

CCS(=O)(=O)C(C)(C)S(=O)(=O)CC
inactive: Potency [1] | Potency [2] | Potency [3] | Potency [5] | Potency [6] | outcome [7] | outcome [8] | outcome [9] | outcome [10] | outcome [12] | outcome [13] | outcome [14] | outcome [15] | outcome [16] | outcome [17] | outcome [18] | outcome [19] | Potency [20]

CNC(=O)Oc1ccccc1C1OCCO1
inactive: Potency [1] | Potency [2] | Potency [3] | Potency [4] | Potency [5] | outcome [7] | outcome [8] | outcome [9] | outcome [10] | outcome [12] | outcome [14] | outcome [15] | outcome [16] | outcome [17] | outcome [18] | outcome [19] | Potency [20]

CCOP(=S)(OCC)Oc1nc(Cl)n(C(C)C)n1
inactive: Potency [1] | Potency [2] | Potency [3] | Potency [4] | Potency [6] | outcome [7] | outcome [8] | outcome [10] | outcome [12] | outcome [13] | outcome [14] | outcome [15] | outcome [17] | outcome [18] | outcome [19] | Potency [20]

Clc1cccc(N2CCNCC2)c1
inactive: Potency [1] | Potency [2] | Potency [3] | Potency [4] | Potency [5] | outcome [7] | outcome [8] | outcome [9] | outcome [10] | outcome [11] | outcome [12] | outcome [14] | outcome [15] | outcome [16] | outcome [17] | outcome [18] | outcome [19]

OC(c1ccc(F)cc1)(c1cncnc1)c1ccccc1Cl (stereo not given)
inactive: Potency [1] | Potency [2] | Potency [3] | Potency [5] | Potency [6] | outcome [7] | outcome [8] | outcome [10] | outcome [11] | outcome [12] | outcome [13] | outcome [14] | outcome [15] | outcome [16] | outcome [17] | outcome [18] | outcome [19]

OC(Cn1cncn1)(c1ccc(F)cc1)c1ccccc1F (stereo not given)
inactive: Potency [1] | Potency [2] | Potency [3] | Potency [4] | Potency [6] | outcome [7] | outcome [8] | outcome [9] | outcome [10] | outcome [12] | outcome [13] | outcome [14] | outcome [15] | outcome [16] | outcome [17] | outcome [18]

CC(COc1ccc(Oc2ccccc2)cc1)Oc1ccccn1 (stereo not given)
inactive: Potency [1] | Potency [2] | Potency [3] | Potency [4] | outcome [7] | outcome [8] | outcome [9] | outcome [10] | outcome [11] | outcome [12] | outcome [14] | outcome [15] | outcome [16] | outcome [18]

ClC(Br)Br
inactive: Potency [1] | Potency [2] | Potency [3] | Potency [4] | Potency [5] | outcome [7] | outcome [8] | outcome [10] | outcome [11] | outcome [12] | outcome [13] | outcome [14] | outcome [15] | outcome [16] | outcome [17] | outcome [18] | outcome [19]

Source: PubChem BioAssay (Tox21)
